Assay [1] is described as follows: A CellTox Green Cytotoxicity Assay to monitor cytotoxicity in HEK293 cells - 32 hour (AID 1224881). Further: nearly all actives have a fitted effect of over 40% in size. Further: potency means the concentration at half of the fitted maximal effect. The method, boiled down:
(§1)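 Read-out: fluorescence of a cell-impermeant cyanine dye staining DNA of dead cells, proportional to cytotoxicity. HEK293, 600 cells/well with reagent, compound (23 nL DMSO) added after 5 h; reads at 0, 8, 16, 24, 32, 40 h.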

Assay [2] can be described thus: A CellTox Green Cytotoxicity Assay to monitor cytotoxicity in HepG2 cells - 0 hour (AID 1224882). Further: nearly all actives have a fitted effect of over 35% in size. The method, boiled down:
(§2)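 HepG2, 600 cells/well premixed w/ CellTox Green; 5 h settle, 37 C/5% CO2; pintool cpd add (DMSO); 37 C, 40 h; fluorescence read at 0, 8, 16, 24, 32, 40 h.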

A short description of assay [3]: A CellTox Green Cytotoxicity Assay to monitor cytotoxicity in HepG2 cells - 32 hour (AID 1224883). Further: nearly all actives have a fitted effect of over 50% in size. Further: potency means the concentration at half of the fitted maximal effect. The method, boiled down: as §2
Assay [4] is described as follows: A CellTox Green Cytotoxicity Assay to monitor cytotoxicity in HEK293 cells - 8 hour (AID 1224884). Further: nearly all actives have a fitted effect of over 35% in size. The method, boiled down:
as §1

The nature of assay [5]: qHTS RealTime-Glo MT Cell Viability Assay in HEK293 cells - 24 hour (AID 1224886). Further: potency means the concentration at half of the fitted maximal effect; nearly all actives have a fitted effect of over 50% in size. The method, boiled down: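 Viability tracked continuously by luminescence as live cells reduce a prosubstrate for NanoLuc; HEK293 cells preincubated 5 h, compound-treated at 37 C, and read at 0, 8, 16, 24, 32 and 40 h.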
Assay [6] is described as follows: qHTS RealTime-Glo MT Cell Viability Assay in HEK293 cells - 8 hour (AID 1224887). Further: top concentration of the series differs between compounds; nearly all actives have a fitted effect of over 50% in size. The method, boiled down: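 Luminescence readout at each listed time point; HEK293, 600 cells/well, RealTime-Glo MT reagent added with cells; compounds pinned (23 nL in DMSO) after 5 h at 37 C; continuous culture at 37 C.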
Assay [7] can be described thus: A CellTox Green Cytotoxicity Assay to monitor cytotoxicity in HEK293 cells - 16 hour (AID 1224888). Further: nearly all actives have a fitted effect of over 35% in size. Further: potency means the concentration at half of the fitted maximal effect. The method, boiled down: as §1
The nature of assay [8]: qHTS assay to identify small molecule antagonists of the estrogen receptor alpha (ER-alpha) signaling pathway using the BG1 cell line in the presence of 0.1 nM 17-beta-estradiol - cell viability counter screen (AID 1259241). Further: nearly all actives have a fitted effect of over 40% in size. The method, boiled down: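 VM7Luc4E2 cells (endogenous full-length ER-alpha, 4xERE-luciferase), cultured 5 days in charcoal-stripped serum, exposed to compounds with 0.1 nM 17beta-estradiol (final) for 22 hr at 37C. Viability read in same wells as live-cell protease fluorescence after 30 min.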

Assay [9] concerns the target Estrogen receptor (Homo sapiens) (UniProt P03372). Kind of assay: qHTS assay to identify small molecule antagonists of the estrogen receptor alpha (ER-alpha) signaling pathway using the BG1 cell line in the presence of 0.1 nM 17-beta-estradiol (AID 1259244). Further: nearly all actives have a fitted effect of over 50% in size. The method, boiled down: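 Luminescence after ONE-Glo (30 min, room temperature) measured ERE-luciferase activity in VM7Luc4E2 cells treated 22 h with compound and 0.1 nM final 17beta-estradiol as stimulator.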

Assay [10] is described as follows: qHTS assay to identify small molecule HDAC inhibitors (AID 1259364).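 Further: wild-type HCT-116 cells with endogenous class I/II HDAC activity; top concentration of the series differs between compounds; nearly all actives have a fitted effect of over 45% in size.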 The method, boiled down: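 HCT-116 (wild type), 1,500 cells/well, overnight; compound 2 hr 37C 5% CO2; HDAC-Glo I/II reagent 30 min RT; luminescence readout.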
The nature of assay [11]: qHTS assay to identify small molecule HDAC inhibitors - cell viability counter screen (AID 1259365). The method, boiled down: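 Wild-type HCT-116 cells, 1,500/well, cultured overnight, then compound-treated 2 h at 37 C. Viability measured as ATP luminescence with CellTiter-Glo after 30 min at room temperature.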
Assay [12] is described as follows: qHTS assay to identify small molecule agonists of the sonic hedgehog signaling (Shh) pathway (AID 1259368; calls by dose curve;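 further: NIH/3T3-derived 3T3Gli1-Luc cells carrying a stable Gli1-driven firefly luciferase reporter; series mostly up to about 92 µM; nearly all actives have a fitted effect of over 15% in size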). The method, boiled down:
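Read-out: firefly luciferase luminescence from a Gli1 response element reporter stably integrated in NIH/3T3-derived 3T3Gli1-Luc cells, measured 30 min at room temperature after reagent addition. Compound exposure lasted 24 hr at 37 C, 5% CO2.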

A short description of assay [13]: qHTS RealTime-Glo MT Cell Viability Assay in HepG2 cells - 16 hour (AID 1224885). Further: nearly all actives have a fitted effect of over 50% in size. The method, boiled down:
(§3)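 Viability was tracked continuously by NanoLuc luminescence from prosubstrate reduced by living HepG2 cells, at successive time points over 40 h of compound exposure. Cells with reagent were preincubated 5 h at 37 °C before compound addition.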

The nature of assay [14]: A CellTox Green Cytotoxicity Assay to monitor cytotoxicity in HepG2 cells - 8 hour (AID 1224890). Further: nearly all actives have a fitted effect of over 45% in size. The method, boiled down:
as §2

Assay [15] in a line: qHTS assay to identify small molecule phospholipidosis (PLD) inducers (AID 1259344; active means well fitted curve in the direction sought with a large enough effect; an effect the other way counts as inactive or inconclusive). The method, boiled down: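 After 4 h attachment on collagen I, HepG2 cells were dosed with compound alongside LipidTOX Red, kept 24 h at 37 C, fixed, and imaged for lamellar phospholipid pits.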
Assay [16] can be described thus: qHTS assay to identify small molecule antagonists of the sonic hedgehog signaling (Shh) pathway - cell viability counter screen (AID 1259367). Further: nearly all actives have a fitted effect of over 55% in size. The method, boiled down:
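Conditioned medium drove Shh signaling in 3T3 Gli1-Luc cells exposed to compounds at 37C and 5% CO2. Viability was determined from CellTiter-Fluor fluorescence, with reagent incubated 1 hr after 23 hr of treatment.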

Assay [17] is described as follows: qHTS RealTime-Glo MT Cell Viability Assay in HepG2 cells - 0 hour (AID 1224889). Further: nearly all actives have a fitted effect of over 50% in size. The method, boiled down: as §3
Assay [18] is described as follows: qHTS assay to identify small molecule antagonists of the androgen receptor (AR) signaling pathway using the MDA cell line in the presence of 0.5 nM R1881 - cell viability counter screen (AID 1259242). Further: nearly all actives have a fitted effect of over 45% in size. The method, boiled down:
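Live-cell protease fluorescence, CellTiter-Fluor, 30 min at 37C. Cells: MDA-kb2, 3,000/well, preincubated 5 hr. Compounds plus 0.5 nM R1881 final, 16 hr, 37C, 0% CO2.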

A short description of assay [19]: qHTS assay to identify small molecule agonists of the sonic hedgehog signaling (Shh) pathway - cell viability counter screen (AID 1259366). Further: nearly all actives have a fitted effect of over 50% in size. The method, boiled down: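 NIH/3T3-derived Gli1-Luc reporter cells, 2,000 per well, received compound after 4 h and were treated about 23 h at 37C. Viability measured in the same wells by CellTiter-Fluor fluorescence after 1 h.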

Values without a mark were called inactive. Results filed as inconclusive are left out. The source made the active and inactive calls. Unless noted, the call rests on the fitted dose curve; in most records, active means well fitted curve in the direction sought with a large enough effect in the repeat runs; inconclusive means weak or mixed curves; inactive means no such curve, though single readings can be large; an effect the other way counts as inactive or inconclusive.

Potency data for nine compounds are collected here from PubChem BioAssay (Tox21).

Sequence of Estrogen receptor (Homo sapiens) (P03372 whole entry, looked up): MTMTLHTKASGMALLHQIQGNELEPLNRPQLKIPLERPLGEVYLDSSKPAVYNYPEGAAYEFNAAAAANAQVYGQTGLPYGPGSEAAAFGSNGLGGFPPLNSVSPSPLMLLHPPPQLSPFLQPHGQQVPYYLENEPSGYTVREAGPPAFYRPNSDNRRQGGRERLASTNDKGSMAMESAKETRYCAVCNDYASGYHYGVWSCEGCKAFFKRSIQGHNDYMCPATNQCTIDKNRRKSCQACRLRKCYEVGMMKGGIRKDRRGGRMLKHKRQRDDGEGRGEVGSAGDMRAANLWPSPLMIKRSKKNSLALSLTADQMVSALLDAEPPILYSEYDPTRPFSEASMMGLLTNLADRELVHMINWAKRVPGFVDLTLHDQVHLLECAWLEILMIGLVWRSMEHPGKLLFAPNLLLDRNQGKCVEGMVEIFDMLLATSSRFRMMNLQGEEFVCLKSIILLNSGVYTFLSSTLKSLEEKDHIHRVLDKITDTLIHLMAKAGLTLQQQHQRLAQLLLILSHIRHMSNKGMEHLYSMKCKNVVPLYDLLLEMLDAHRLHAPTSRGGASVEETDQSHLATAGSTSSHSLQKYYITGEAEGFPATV

Consider `CN1CCCC(CC2c3ccccc3Sc3ccccc32)C1` (configuration not stated), for which the Potency is 23.9 µM (active) in assay [1], 21.3 µM (active) in assay [3], 23.9 µM (active) in [5] and 23.9 µM (active) in assay [7]. The Potency entry in [2], in assay [4], in assay [6], in [8], in assay [9] and in assay [10] was “inactive” throughout. The Potency entry in assay [11] and in [12] was “inactive” each time.

`O=[N+]([O-])c1ccc(Nc2ccc(Nc3ccccc3)c(S(=O)(=O)O)c2)c([N+](=O)[O-])c1`: the Potency result in [1], in [2], in [3], in assay [4], in assay [13] and in [6] was “inactive” throughout. In addition, the Potency entry in assay [7], in [14], in assay [10], in assay [11] and in assay [12] was “inactive” throughout.

Regarding `COc1ccccc1N1CCN(CC(O)COc2cccc3ccccc23)CC1` (configuration not stated), the Potency entry in assay [1], in [2], in assay [4], in [13], in [6] and in [8] was “inactive” throughout. Besides, the Potency entry in assay [15], in [10], in assay [11], in [16] and in assay [12] was “inactive” in each case. Besides, the Potency in assay [3] was 26.8 µM (active).

In the case of `O=C(/C=C/c1ccc(O)c(O)c1)O[C@@H]1C[C@@](OC(=O)/C=C/c2ccc(O)c(O)c2)(C(=O)O)C[C@@H](O)[C@@H]1O`, the Potency entry in assay [1], in assay [2], in assay [3], in assay [4], in assay [13] and in assay [6] was “inactive” each time. For the same compound, the Potency result in assay [7], in assay [17], in assay [14], in [8], in assay [18] and in assay [9] was “inactive” in each case. The Potency entry in assay [15], in [10], in assay [11], in [19], in assay [16] and in [12] was “inactive” throughout.

`C=C/C(C)=C/C/C=C(\C)CCC=C(C)C`: the Potency result in [1], in [2], in [3], in assay [4], in [13] and in assay [6] was “inactive” each time. For the same compound, the Potency result in assay [7], in assay [17], in assay [14], in assay [8], in assay [18] and in [9] was “inactive” throughout. Moreover, the Potency result in assay [10], in assay [11], in [19], in [16] and in assay [12] was “inactive” each time.

Take `CCOC(=O)c1ccc(I)cc1`: the Potency in [1] was 35 µM (active). The Potency entry in assay [2], in [3], in [4], in [13], in assay [17] and in assay [9] was “inactive” each time. Besides, the Potency entry in assay [10], in assay [11], in [19], in assay [16] and in [12] was “inactive” in each case.

In the case of `Cc1ccc(Cl)c(Nc2ccccc2C(=O)O)c1Cl`, the Potency entry in assay [1], in assay [2], in assay [3], in assay [4], in assay [13] and in assay [6] was “inactive” each time. Further, the Potency entry in assay [17], in assay [14], in [18], in assay [9], in [15] and in assay [10] was “inactive” each time. Also, the Potency result in [11], in assay [19], in assay [16] and in assay [12] was “inactive” in each case.

In the case of `FC(F)(F)c1ccccc1Cl`, the Potency entry in assay [1], in assay [2], in assay [3], in [4], in assay [13] and in assay [6] was “inactive” in each case. The Potency result in assay [7], in [17], in assay [14], in [8], in assay [18] and in assay [9] was “inactive” in each case. Also, the Potency entry in assay [10], in assay [11], in [19], in assay [16] and in assay [12] was “inactive” each time.

For `CCOC(=O)c1ccc(OCCN2C[C@H](O)[C@@H](O)[C@H](O)[C@H]2CO)cc1`, the Potency entry in assay [1], in assay [2], in assay [3], in assay [4], in assay [13] and in [6] was “inactive” throughout. The Potency result in [7], in assay [17], in [14], in assay [8], in assay [9] and in assay [15] was “inactive” in each case. The Potency result in [10], in assay [11], in [19], in [16] and in [12] was “inactive” each time.
